High-throughput results deposited in PubChem by Emory University Molecular Libraries Screening Center.
14-3-3 PPI: modulators of 14-3-3 gamma protein binding, primary screen, biochemical, fluorescence polarization; 14-3-3 protein gamma (Homo sapiens), P61981; FP, 14-3-3gamma / TMR-pS259-Raf peptide binding; inhibition, % at 40 µM; actives 0.19% (n = 160,000); in the data active = inhibition above about 30%
Target sequence (P61981 whole entry, looked up): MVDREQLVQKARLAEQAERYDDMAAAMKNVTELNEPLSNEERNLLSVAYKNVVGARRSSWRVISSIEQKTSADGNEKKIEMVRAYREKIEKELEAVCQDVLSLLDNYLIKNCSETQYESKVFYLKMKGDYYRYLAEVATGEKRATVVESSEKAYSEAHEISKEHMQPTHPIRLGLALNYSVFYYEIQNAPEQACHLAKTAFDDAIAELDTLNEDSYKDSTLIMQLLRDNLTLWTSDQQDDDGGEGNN
Numbers stand for hits; n = inactive; + = active, no number; ! = not active in a repeat. The full list was thinned out, with hits kept by preference.

SMILES	14-3-3 PPI
CC1=C(C(=O)OC2CCCCCC2)C(c2cccc(C)c2)NC(=O)N1 (stereo not drawn)	n
Cc1sc(N)nc1-c1ccccc1OC(F)F	n
CC1=C(C(=O)OCCOc2ccccc2)C(c2cccc([N+](=O)[O-])c2)NC(=O)N1C (stereo not drawn)	n
Cn1cnc2cc(NCc3ccccn3)ccc21	n
Nc1ccc([N+](=O)[O-])cc1NC(=O)c1ccccc1	n
CCOC(=O)c1sc(NC(=O)c2ccc(C#N)cc2)nc1C	n
COc1cccc(NC(=O)C(NC(=O)C2CCCCC2)C(C)C)c1 (stereo not drawn)	n
O=C1CN(S(=O)(=O)c2ccc(F)cc2)CC(=O)N1CCc1ccccc1	n
CCCSc1nnc2c(n1)OC(c1cccc(C)n1)Nc1ccccc1-2 (stereo not drawn)	n
COc1ccccc1NC(=O)CSc1nnc2c3ccccc3n(CCc3ccccc3)c2n1	n
O=C(c1ccc(Br)cc1)N1CCN(c2cc(N3CCOCC3)c(F)cc2[N+](=O)[O-])CC1	n
CCCS(=O)(=O)N1CCCC(C(=O)NCc2ccccc2Cl)C1 (stereo not drawn)	n
O=C1Nc2cc(C(=O)N3CCOCC3)ccc2SC1N1CCCC1 (stereo not drawn)	n
O=C(NC1CCCCCC1)c1c(O)c2ccccc2[nH]c1=O	n
Cc1cc(N2CCOCC2)nc2ccc(NC(=O)CC3CCCCC3)cc12	n
COc1ccc(C2C(C(=O)NCC3CCCO3)c3ccccc3C(=O)N2C2CCCCC2)cc1 (stereo not drawn)	n
Cc1cccc(C2C=C(c3ccc(Cl)cc3)Nc3nnnn32)c1 (stereo not drawn)	n
CCc1ccc(O)c(N=Cc2cccc(C)c2O)c1	n
CC(C)CC1(C(=O)O)NC(c2ccc([N+](=O)[O-])cc2)C2C(=O)N(c3ccc(F)cc3)C(=O)C21 (stereo not drawn)	n
C[n+]1ccc(C=Cc2c[nH]c3ccccc23)cc1	n
O=C1c2cccc3c(N4CCCCC4)ccc(c23)C(=O)N1CCCO	n
Oc1ccc2ccccc2c1C=Nc1cccc2ccccc12	n
COC(=O)CSc1ccc2c3c(cccc13)C(=O)c1ccccc1-2	n
Cc1ccc(C(=O)Nc2ccccn2)cc1C	n
CC(C)CC1CCCC(CC(C)C)N1CCO (stereo not drawn)	n
SMILES	14-3-3 PPI
O=C(CC1(O)C(=O)Nc2ccccc21)c1cc2ccccc2oc1=O (stereo not drawn)	n
CCN1C2=C(C(=O)CC(C)(C)C2)C(c2ccc(O)cc2)C2=C1CC(C)(C)CC2=O	101.9
Brc1ccc(C=Nc2nc3c(s2)CCCC3)cc1	n
CCCCCSc1nnc2c(n1)OC(c1cccc(C)n1)Nc1ccccc1-2 (stereo not drawn)	36
CC1=C(C(=O)OCCOc2ccccc2)C(c2cccc([N+](=O)[O-])c2)NC(=O)N1 (stereo not drawn)	34
O=C(CN(Cc1ccccc1)S(=O)(=O)c1ccc(F)cc1)NCc1ccccc1	n
NC(=O)c1c(NC(=O)c2ccc(F)cc2)sc2c1CCCC2	n
CCOc1ccc(N=Cc2c(O)c(C(=O)Nc3ccccc3)cc3ccccc23)cc1	71
Cc1cc2nn(-c3ccccc3)nc2cc1NC(=O)c1ccco1	n
CCOC(=O)C1=C(CSc2nc(-c3ccncc3)ccc2C#N)OC(N)=C(C#N)C1c1cccnc1 (stereo not drawn)	n
CN1CCN(c2ccc([N+](=O)[O-])cc2S(=O)(=O)N2CCCC2)CC1	39
NC(=O)CSc1nnnn1-c1ccc(F)cc1	n
O=C(O)CCCCCN1C(=O)c2cccc3c(N4CCCCC4)ccc(c23)C1=O	n
O=C1Nc2cc(C(=O)N3CCOCC3)ccc2SC1N1CCOCC1 (stereo not drawn)	38.3!
CCOc1ccc(N(CC)C(=O)c2cc3cc4ccc(OC)cc4nc3o2)cc1	n
CSc1nnc2c3ccccc3n(Cc3ccccc3)c2n1	n
Oc1ccc2ccccc2c1C=Nc1nc2c(s1)CCCC2	36
O=C1c2cccc3c(Nc4ccccc4)ccc(c23)C(=O)N1c1ccccc1	n
COc1ccc2cc3cc(C(=O)NC(C)CCc4ccccc4)oc3nc2c1 (stereo not drawn)	145
CCCCCCSc1nnc2c(n1)OC(c1ccsc1)Nc1ccccc1-2 (stereo not drawn)	n
Cc1cc(N)c2ccccc2n1	n
Cc1ccc(CSc2nnc3c(n2)OC(c2cccc(C)n2)Nc2ccccc2-3)cc1 (stereo not drawn)	31.9
COc1ccc(-c2ccc3c(N)c(C(=O)Nc4ccc5c(c4)OCCO5)sc3n2)cc1	n
COc1ccccc1NC(=O)c1cc2ccccc2c(C=Nc2ccc(Cl)cc2)c1O	n
CCCCOC(=O)N1CCOCCOCCN(C(=O)OCCCC)CCOCCOCC1	n
SMILES	14-3-3 PPI
COc1ccc(N2CCN(CCNC(=O)c3cc(-c4cccs4)nc4ccccc34)CC2)cc1	n
CCN1C2=C(C(=O)CC(C)(C)C2)C(c2ccc(O)c(Cl)c2)C2=C1CC(C)(C)CC2=O	n
Clc1ccc(Sc2c(-c3ccccc3)nc3ncccn23)cc1	38.7
Cc1ccc(CSc2nnc3c(n2)OC(c2ccncc2)Nc2ccccc2-3)cc1 (stereo not drawn)	75.9
CN1CCN(C(=O)c2ccc3c(c2)NC(=O)C(N2CCOCC2)S3)CC1 (stereo not drawn)	n
CSc1ccc(-c2nc3ncccn3c2Nc2ccccc2C)cc1	n
COc1ccc(N=Cc2cc([N+](=O)[O-])cc(Br)c2O)cc1OC	n
CCOC(=O)c1ccc(NC2=CC(=NS(=O)(=O)c3cccs3)c3ccccc3C2=O)cc1	66.7
CCOC(=O)c1c(NC(=O)COc2ccccc2Br)sc2c1CCC(C)C2 (stereo not drawn)	n
Oc1ccc(Cl)cc1C=Nc1ccc(-c2nc3cc(Cl)ccc3o2)cc1	84
CCC1CCC(C(=O)NC(C(=O)NCc2ccco2)C(C)C)CC1 (stereo not drawn)	n
CC1CCC2C(=O)N(c3ccc(N(C)C4CCCCC4)c([N+](=O)[O-])c3)C(=O)C2C1 (stereo not drawn)	n
COc1ccc(CN2C(=O)CC(C(=O)Nc3ccc(C(=O)O)cc3)SC2=Nc2ccccc2)cc1 (stereo not drawn)	n
CSc1nnc2c3ccccc3n(CCc3ccccc3)c2n1	n
O=C(O)CCN1C(=O)C(=O)/C(=C(/O)c2ccc(Cl)cc2)C1c1cccc([N+](=O)[O-])c1 (stereo not drawn)	n
O=C(Cn1nc(-c2ccccc2)c2ccccc2c1=O)N1CCN(c2ccccc2)CC1	n
COc1cc2c(cc1OC)C(C)N(c1ccc(N3C(=O)CC(C)C3=O)cc1[N+](=O)[O-])CC2 (stereo not drawn)	n
COCCOC(=O)C1=C(C)NC(=O)NC1c1c(OC)ncnc1OC (stereo not drawn)	n
CCN(c1ccc(F)cc1)S(=O)(=O)c1cc(Br)cc2c1N(C(C)=O)CC2	n
COc1ccc(NC(=O)CN2CCN(S(=O)(=O)c3cc(Cl)ccc3OC)CC2)cc1Cl	n
Cc1ccc(-c2nc3cc(N=Cc4cc(Cl)ccc4O)ccc3o2)cc1	n
COc1ccc(-c2n[nH]c(=S)n2C2CCCCC2)cc1OC	n
CC1CCN(CCCNC(=O)c2ccc3nc4ccccc4c(=O)n3c2)CC1	n
C=CCN(CC=C)C(=O)C[n+]1ccc(C(N)=O)cc1	40
CS(=O)(=O)Nc1ccc(C2=NN(S(C)(=O)=O)C(c3ccccc3F)C2)cc1 (stereo not drawn)	n
O=C(CN(Cc1ccccc1)S(=O)(=O)c1ccccc1)NCc1ccncc1	33
c1ccc(-c2nnc(-c3ccccc3)o2)cc1	n
Cc1ccc(C)c(N2CCN(C(=O)C(Cc3ccccc3)NS(=O)(=O)c3cccs3)CC2)c1 (stereo not drawn)	n
CCOc1ccccc1C(=O)Nc1cc(OC)ccc1OC	n
